Shown are actives, neighbours in structure and some others; about 1.8% of the full set was active somewhere.
DUSP3 inh = VHR1 phosphatase inhibitors, primary screen, biochemical, absorbance, uHTS. inhibition, % at 13.3 µM. hit rate 0.52% among 290,000. recombinant VHR phosphatase, pNPP absorbance. Dual specificity protein phosphatase 3 (Homo sapiens), P51452; in the data active = inhibition above about 50%
Target sequence (P51452 whole entry, looked up): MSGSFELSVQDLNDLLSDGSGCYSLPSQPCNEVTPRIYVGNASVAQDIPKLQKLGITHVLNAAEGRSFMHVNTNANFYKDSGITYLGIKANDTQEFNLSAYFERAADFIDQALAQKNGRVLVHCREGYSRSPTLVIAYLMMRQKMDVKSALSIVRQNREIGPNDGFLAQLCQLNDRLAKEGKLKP
Y pestis TopoI = Yersinia pestis topoisomerase I inhibitors, primary screen, biochemical, cleavage product accumulation, plate reader, single point | DNA topoisomerase I (Yersinia pestis CO92) | Y. pestis Topo-I cleavage product accumulation | activity, % at 10 µM | hit rate 0.064% among 360,000; in the data active = activity above about 50%, passing the limit was not always enough
CCHF vOTU inh-1 = CCHFV vOTU protease inhibitors, primary screen, biochemical, Pep-AMC substrate, fluorescence; Crimean-Congo hemorrhagic fever virus L polyprotein viral ovarian tumor (vOTU) protease …; inhibition, % at 11.5 µM; hit rate 0.55% among 370,000; AID 651958, 2012; also: 0% = vehicle wells with enzyme and 100% = no enzyme wells
PrPC surface inh = inhibitors of human cell surface prion protein PrPC, primary screen, cell-based, TR-FRET; inhibition, % at 13.8 µM; TR-FRET read-out; hit rate 0.43% among 370,000; AID 720596, 2013; in the data active = inhibition above about 24%; also: 0% = median of the test wells and 100% = reference compound wells
MazF activator = activators of E. coli MazEF toxin-antitoxin RNase, primary screen, biochemical, fluorescence, uHTS; Endoribonuclease toxin MazF (Escherichia coli (strain K12)), P0AE70; activation, % at 20 µM; FAM/BHQ RNA-DNA oligo cleavage fluorescence, 5 h; hit rate 0.32% among 350,000; in the data active = activation above about 50%
Target sequence (P0AE70 whole entry, looked up): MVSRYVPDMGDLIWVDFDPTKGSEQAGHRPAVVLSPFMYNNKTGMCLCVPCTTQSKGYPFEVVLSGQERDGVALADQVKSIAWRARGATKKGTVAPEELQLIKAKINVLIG
BH1578 lux ind = inducers of Vibrio cholerae quorum light production without autoinducers, primary screen, BH1578 luxS cqsA deficient, single point; V. cholerae BH1578 lux reporter, luminescence, 6 h; AID 588436, 2011; hit rate 0.16% among 350,000; activation, % at 18.7 µM; in the data active = activation mostly above about 9.7%, no sharp cut-off
CCHF vOTU inh-2 = CCHFV vOTU protease inhibitors, confirmation, biochemical, Pep-AMC substrate, fluorescence; shares compounds with CCHF vOTU inh-1; Recombinant CCHFV vOTU; inhibition, % at 11.5 µM; hit rate 17% among 1,900; AID 686976, 2013
* hit, by the source's call; i = inactive; . = no result given; ! = not active in a repeat. Rule as the data show it, unless noted: active = inhibition above about 30%; inactive = the rest.

SMILES	DUSP3 inh	Y pestis TopoI	CCHF vOTU inh-1	PrPC surface inh	MazF activator	BH1578 lux ind	CCHF vOTU inh-2
COC(=O)[C@]12C[C@H](CC(=O)NCCCCc3ccccc3)C(=O)N(CCC3=CCCCC3)C1=C[C@H](C(C)C)O[C@@H]2C1CC1	.	.	36.8*	10.4	.	.	1.8
CC(C)C[C@@H](COCc1ccc(F)cc1)N1CCN(C(=O)c2cccc(C(F)(F)F)c2)CCC1=O	.	.	30.9*	9.9	.	.	8.1
O=C(CSc1n[nH]c(=O)n1C1CC1)Nc1ccc(Cl)cc1Cl	.	-3.3	2.8	4.8	0.6	-2.6	.
CC(=O)Oc1cc(C)c(Cl)c2c(OC(C)=O)cc(C(C)=O)c(O)c12	.	.	32.0*	3.2	.	.	17.8
Cc1ccc(S(=O)(=O)/N=C2\C=C(NS(=O)(=O)c3ccccc3)C(=O)c3ccccc32)cc1	.	1.9	51.3*	-1.9	0.0	-3.2	29.1
NC1=C(Br)C(=O)c2ncccc2C1=O	.	-5.8	107.3*	16.1	8.2	-2.0	94.0*
Cc1cccc(C(=O)OCC(=O)N(C)c2ccccc2)c1C	20.3	20.6	4.5	-4.5	-4.0	-0.3	.
O=C(CN1C(=O)C2CC=CCC2C1=O)NC1CCCCC1 (centres undefined)	32.5	4.6	-1.3	-0.4	7.1	-0.3	.
O=C(Cc1n[nH]c(=O)c2ccccc12)OCC(=O)c1ccccc1	.	12.5	-12.3	1.7	4.2	-0.9	.
c1ccc(-c2nnnn2-c2ccccc2)cc1	19.3	9.9	-3.2	-4.8	3.8	i	.
CC1C/C(=C\c2ccccc2[N+](=O)[O-])c2nc3ccccc3c(C(=O)O)c2C1 (centres undefined)	25.9	10.0	32.5*	-9.1	7.9	-5.6	-10.4
CN(C)S(=O)(=O)c1cccc(NC(=S)Nc2cccc3cnccc23)c1	13.1	-2.5	39.8*	-9.7	-1.4	0.1	89.0*
O=C1C(Cl)=C(NCc2ccco2)C(=O)c2ccccc21	.	-2.8	106.8*	-18.6	6.5	.	81.4*
COC(=O)c1ccc(CNC(=O)c2ccc(OCC(=O)N3CCOCC3)c(OC)c2)cc1	.	-6.2	1.3	-6.1	1.0	-0.7	.
C=CCN(CC=C)C(=S)Nc1ccc2nsnc2c1	26.2	4.9	51.5*	-34.6	4.1	-0.2	87.3*
CCc1nc2c(OCC(=O)C(C)(C)C)cccn2c1N(C=O)CC(=O)N(C)C	.	-5.4	-3.3	6.0	.	-0.4	.
O=[N+]([O-])c1ccc(O)c2cccnc12	14.0	10.2	0.9	-12.3	-7.5	-0.2	.
COc1cc(Cl)c(C)cc1NC(=O)CN1C(=O)C2CCCCC2C1=O (centres undefined)	.	9.0	31.9*	-5.4	1.9	i	-14.0
Cc1ccc(S(=O)(=O)NC2=C(N3CCN(c4ccccc4F)CC3)C(=O)c3ccccc3C2=O)cc1	34.3	-5.8	53.1*!	-37.6	19.4	i	25.8
COc1cc(-c2ccc(Nc3ccccc3C(=O)O)c(OC)c2)ccc1Nc1ccccc1C(=O)O	17.5	-22.4	50.8*	6.7	-2.0	i	39.2*
OC(c1ccc(Cl)c(F)c1)c1ncc(-c2cccc(C(F)(F)F)c2)[nH]1 (centres undefined)	.	-16.3	35.6*	15.1	.	0.4	-5.7
CC(C)C[C@H]1CN([C@@H](Cc2ccc(O)cc2)CN2CCCC2CN2C(=S)NC[C@@H]2Cc2ccccc2)C(=S)N1CC1CCCCC1 (some centres undefined)	.	.	29.8*	14.6	.	.	-9.2
Oc1ccc(N=Nc2n[nH]c(-c3ccccc3)n2)cc1	20.9	-1.8	1.1	-24.4	1.3	-1.0	.
Cc1[nH]c2ccccc2c1/C=N/Nc1nncn1N	24.3	-18.8	113.1*	5.2	7.1	-0.4	-0.7
O=C1C=C(N2CCCCC2)c2ccccc2C1=O	.	-7.6	81.8*	-13.8	4.1	-0.3	81.5*
SMILES	DUSP3 inh	Y pestis TopoI	CCHF vOTU inh-1	PrPC surface inh	MazF activator	BH1578 lux ind	CCHF vOTU inh-2
CCCCCCCCC[n+]1cccc2c3ccccc3ccc21	7.1	29.5	.	.	20.9	i	.
N#CC(C#N)=Cc1ccc(N2CCOCC2)cc1	15.2	-7.5	29.7*	4.4	-7.7	0.3	-7.9
CCn1nc(NC(C)=O)c2cc3cccc(C)c3nc21	26.3	3.3	0.6	5.5	9.4	-0.8	.
COC(CNC(=O)c1ccc2c3c(onc13)-c1ccccc1C2=O)OC	4.3	-14.3	78.1*	-57.4	i	-0.3	47.8*
CCCCOC(=O)CSc1nc2c(c(=O)[nH]c(=O)n2C)n1C/C=C(\C)Cl	-4.0	-10.5	30.9*	-0.3	-3.5	i	-10.1
CCc1ccc([C@H]2C(C(=O)O)=C[C@@H](CC3CCCC3)N2S(=O)(=O)c2ccc(C)cc2)cc1	.	21.3	47.4*	0.8	-7.9	i	13.2
CCN(CC)C(=O)c1ccc(/C=C/c2c[nH]c3ccccc23)[n+](C)c1	-20.2	-2.1	18.1	-33.2	-217.0	-0.2	.
COc1ccc(S[C@]2(C(=O)N3CCN(c4ncccn4)CC3)CC(=O)N(C(=O)/C=C/c3ccccc3)[C@@H]2c2ccc(OC)cc2)cc1	.	.	14.5	10.6	.	.	.
O=c1oc2ccccc2c(Nc2cccc3cccnc23)c1[N+](=O)[O-]	-16.9	-9.2	12.5	2.8	-5.4	0.4	.
O=Cc1ccc(-c2c(-c3ccccc3)oc3c2C(OCCCCO)CCC3)o1 (centres undefined)	.	.	9.2	-10.7	.	.	.
CCN(CC)C(=O)CC[C@H]1CC[C@]2(CCCN(C(=O)C3CCCC3)C2)O1	.	.	-1.2	-5.7	.	.	.
CCc1ccc(S(=O)(=O)/N=C2\C=C(Nc3cccc(C(=O)O)c3)C(=O)c3ccccc32)cc1	35.3	-5.7	136.9*	-24.4	-11.2	0.1	114.8*
Cc1cc(NS(C)(=O)=O)c(=O)n(Cc2cccc(C(F)(F)F)c2)c1	.	1.5	31.4*	-0.4	-10.4	i	-25.2
CCOc1ccc(-n2c(=S)sc3c(=O)n(-c4ccc(F)cc4)c(SCC(=O)O)nc32)cc1	-29.1	0.5	34.4*	-15.8	6.9	-0.6	-5.4
N#Cc1c(N)n(-c2ccccc2N)c2nc3ccccc3nc12	-7.7	-2.7	64.8*	-9.4	2.1	-0.5	65.0*

From PubChem
